Rows were chosen to be rich in hits. Some 9.3% of all compounds tested hit in one or more screens of this group.
ELG1 DNA repair – inhibitors of ELG1-dependent DNA repair in HEK293T cells. HEK293T ELG1-luciferase reporter, luminescence, 16 h; DNA damage induced by 5-fluorouridine. Potency, µM (doses to about 46.1 µM), without a hit: top-dose activity change, negative = inhibition, actives largely listed as inhibitors. hit rate 2.3% among 330,000. AID 504467; also: % is scaled to controls: 0 for no effect and ±100 for the full control effect; nearly all actives have a fitted effect of over 55% in size
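In this reporter screen, reduction of luminescence relative to DMSO vehicle indicated activity. Compounds and 5-fluorouridine were added together to 2,000 cells per well, incubated for 16 hr at 37 °C, then developed with ONE-Glo.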
SMN2 splice enh – increases expression of the SMN2 splice variant; HEK293 SMN2-luciferase splicing reporter, luminescence, 30-36 h; Potency, µM (doses to about 46.1 µM), for inactives: at the highest dose activity change, positive = activation, hits mostly activators; hit rate 2.8% among 210,000; also: % of control where 0% means no effect; nearly all actives have a fitted effect of over 55% in size
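qHTS luciferase splicing reporter: luminescence rises when SMN2 exon 7 is included in transfected HEK293 cells. Compound exposure lasted 30-36 h at 37C, with 4.5 mM final sodium butyrate as control, followed by a ONE-Glo read.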
ELG1 genotoxic – inducers of genotoxicity in HEK293T ELG1-luciferase cells | HEK293T ELG1-luciferase reporter, luminescence, 16 h | Potency, µM (doses to about 46 µM), for inactives: top-dose activity change, positive = activation, usual class: activators | hit rate 1.3% among 330,000 | AID 504466; also: % of control where 0% means no effect; nearly all actives have a fitted effect of over 60% in size
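After overnight (16 hr) compound treatment at 37 °C, ELG1-luciferase HEK293T cells were lysed with ONE-Glo; luminescence quantified 30 min later at room temperature.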
FLuc counter – inhibits or activates purified firefly luciferase, miR-21 counter-screen | P08659 | purified FLuc, Km substrates, luminescence inhibition | Potency, µM (series often up to 57.5 µM), for the others: at the top dose activity change, negative = inhibition, usual class: inhibitors | hit rate 6.9% among 360,000 | AID 588342;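 also: plate controls were vehicle for no effect and reference inhibitor for full effect; nearly all actives have a fitted effect of over 55% in size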
Target sequence (P08659 whole entry, looked up): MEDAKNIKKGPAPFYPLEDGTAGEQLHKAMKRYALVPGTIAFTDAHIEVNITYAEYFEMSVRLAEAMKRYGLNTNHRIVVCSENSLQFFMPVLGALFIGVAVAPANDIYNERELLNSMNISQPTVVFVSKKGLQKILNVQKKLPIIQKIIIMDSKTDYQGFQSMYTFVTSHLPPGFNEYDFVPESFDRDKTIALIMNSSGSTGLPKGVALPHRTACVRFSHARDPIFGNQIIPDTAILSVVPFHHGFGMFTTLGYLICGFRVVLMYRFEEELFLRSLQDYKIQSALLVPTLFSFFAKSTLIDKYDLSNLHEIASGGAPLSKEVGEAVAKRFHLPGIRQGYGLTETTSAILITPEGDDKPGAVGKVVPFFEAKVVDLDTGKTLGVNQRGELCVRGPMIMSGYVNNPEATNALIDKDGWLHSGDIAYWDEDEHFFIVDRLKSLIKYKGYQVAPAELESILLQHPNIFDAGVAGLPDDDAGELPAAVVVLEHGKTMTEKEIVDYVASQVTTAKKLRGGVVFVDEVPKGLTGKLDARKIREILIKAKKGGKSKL
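Purified P. pyralis luciferase, 10 nM final, with Km-level 10 uM D-luciferin and 10 uM ATP in 50 mM Tris acetate pH 7.5, 10 mM Mg acetate, 0.01% Tween-20, 0.05% BSA; 6-point qHTS titration about 60 µM downward; luminescence read.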
Rab9 promoter act – activates the Rab9 promoter; Huh7 Rab9 promoter-luciferase reporter, luminescence, 24 h; Potency, µM (titrated, usually from 9.22 µM), for inactives: top-dose activation, negative = inhibition, actives largely listed as activators; hit rate 2.8% among 320,000; also: % of control where 0% means no effect; nearly all actives have a fitted effect of over 60% in size
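Steps: seed 1500 Huh7 Rab9-luc cells per well, rest 2 h at 37 °C; add compound in DMSO; incubate 24 h; add luciferase reagent, 10 min ambient; read luminescence.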
NPC1 promoter act – activates the NPC1 promoter; hit rate 2.4% among 320,000; Huh7 NPC1 promoter luciferase reporter, 24 h; AID 485313; Potency, µM (highest dose often 9.22 µM), for the others: top-dose activation, actives largely listed as activators; also: % of control where 0% means no effect; nearly all actives have a fitted effect of over 60% in size
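Stably transfected Huh7 (NPC1 promoter→luciferase), 1500 cells/well in Opti-MEM + 10% FBS, 2 h settle, then compound 24 h at 37 °C. Luminescence after 10 min with Amplite reagent.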
* hit, by the source's call; u = inconclusive; x = no result shown; [ ] = another dose, or the depositor's remark. Calls follow the shape of the dose curve; as a rule, active = well fitted curve in the direction sought with a large enough effect; inconclusive = small, poorly fitted or top-dose-only effect, or another doubt; inactive = no such curve, though single readings can be large; an effect the other way counts as inactive or inconclusive. Potency is read from the fitted curve at half-maximal effect.

SMILES	ELG1 DNA repair	SMN2 splice enh	ELG1 genotoxic	FLuc counter	Rab9 promoter act	NPC1 promoter act
O=C(NCCc1cccs1)c1ccc(Cn2c(SCc3ccccc3)nc3cccnc32)cc1	x	x	x	2.7µM*	x	x
Cc1c(C(=O)Nc2cnccn2)oc2ccccc12	u	11µM*	u	15µM*	29%	14%
COc1ccc(NC(=O)CN(c2ccccc2)S(=O)(=O)N(C)C)cc1Cl	14%	-10%	1%	1%	-3%	-7%
CC(=O)Nc1ccc(NC(=O)CN(c2ccc([N+](=O)[O-])cc2)S(=O)(=O)c2ccccc2)cc1	4%	x	3%	-14%	10%	-5%
CC1=Nc2ccccc2N=C(NC(=O)CSC(=S)N2CCCCC2)C1c1ccccc1 (stereo unspecified)	21µM*	x	-5%	-2%	-7%	0%
O=C(NNc1ccc(C(F)(F)F)cc1[N+](=O)[O-])c1ccc(NS(=O)(=O)c2ccc(F)cc2)cc1	21µM*	-3%[1.84 µM]	-13%	-17%	-3%	-5%
Nc1ccccc1-c1nc2ccccc2[nH]1	u	u	10µM*	12µM*	6.3µM*	4µM*
CCc1ccc(-n2nc(CO)c(C(=O)NC)n2)cc1	x	u	x	15µM*	x	x
CCSc1nnc(NC(=O)c2cccc(OCc3c(C)noc3C)c2)s1	u	-22%	-7%	u	4%	4%
CC(=O)Nc1ccc2nc(-c3cccs3)[nH]c2c1	u	u	u	12µM*	2.5µM*	u
N/C(=N/OC(=O)c1ccc(Cl)cc1)c1ncc([N+](=O)[O-])s1	u	x	7%	u	u	25%
COc1cc(C2CC(=O)c3cnc(N4CCN(Cc5ccccc5)CC4)nc3C2)cc(OC)c1OC (stereo unspecified)	3.3µM*	-127%	-7%	13%	-19%	-20%
Cc1nc2c(ccc3nc(NC(=O)Cc4ccccc4)sc32)s1	u	u	18%	24µM*	u	25%
O=C1/C(=C\c2ccc([N+](=O)[O-])cc2)CCc2ccccc21	u	u	7.3µM*	0.095µM*	24%	21%
Cc1cc(C(=O)CN2C(=O)c3ccccc3S2(=O)=O)c(C)n1-c1ccccc1	u	-16%	-27%	2.1µM*	-11%	-13%
NC(=O)c1cc(-c2ccccc2)nc2ccc(Br)cc12	-3%	x	6%	5%	2%	2%
COc1ccc(CC(=O)Nc2cccc(C(=O)Nc3ccccc3C(=O)O)c2)cc1OC	17%	7%	-1%	17µM*	-9%	1%
O=C(CSc1nc2ccccc2[nH]1)c1c[nH]c2ccccc12	u	13%	7%	-11%	20%	11%
Cc1ccc(-c2cc3ccccc3nc2N2CCOCC2)cc1	-29%	-18%	-4%	4%	0%	3%
COc1ccc(C(=O)CSc2nnc(CNC(=O)c3ccccc3)n2C)cc1	-7%	x	-10%	1%	1%	1%
COc1ccccc1CNC(=O)CCC1N=C2c3ccccc3N=C(SCC(=O)NCCc3ccc(OC)c(OC)c3)N2C1=O (stereo unspecified)	x	x	x	-3%	x	x
COc1cc(NS(=O)(=O)c2cc(Br)cc3c2N(C(C)=O)C(C)C3)cc(OC)c1 (stereo unspecified)	x	x	x	-17%	x	x
COc1cc(/C=C/c2ccc3cccc([N+](=O)[O-])c3n2)ccc1OCC#N	23µM*	23%	-3%	u	-33%	-6%
CCOc1ccc(S(=O)(=O)Nc2cc(SCC(=O)O)c(O)c3ccccc23)cc1	u	x	-13%	u	-18%	-14%
O=c1nc2sc3ccccc3n2c(=O)n1-c1ccc(Cl)cc1	u	20µM*	u	-6%	2.8µM*	3.2µM*
SMILES	ELG1 DNA repair	SMN2 splice enh	ELG1 genotoxic	FLuc counter	Rab9 promoter act	NPC1 promoter act
C[C@@H]1CN([C@@H](C)CO)C(=O)c2cc(NC(=O)Nc3ccccc3)ccc2O[C@H]1CN(C)C(=O)Nc1cccc2ccccc12	15µM*	x	-3%	x	x	x
COCCN(CCOC)c1nc(-c2ccccc2)nc2ccccc12	26µM*	x	-12%	-9%	0%	-2%
CCc1ccc2oc(C(=O)Nc3nonc3C)c(C)c2c1	u	x	3.3µM*	2.1µM*	0.63µM*	0.32µM*
CC(OC(=O)CCc1nc2ccccc2c(=O)[nH]1)C(=O)c1ccc(C(C)(C)C)cc1 (stereo unspecified)	-1%	7%	17%	-4%	-14%	-1%
C(=C\c1ccncc1)/c1ccncc1	0%	x	3%	5%	-6%	2%
Cc1ccccc1-c1noc(-c2ccc(N3CCCC3)c([N+](=O)[O-])c2)n1	x	x	x	13µM*	x	x
CN(C)c1ccc(/C=N/NC(=O)CN(c2ccccc2Cl)S(C)(=O)=O)cc1Br	10µM*	-4%	-6%	-16%	0%	-1%
C/C(=N\NC(=O)c1ccccc1O)c1ccc(Br)s1	u	1.6µM*	5%	3.8µM*	u	u
CCc1cccc(NS(=O)(=O)c2ccc3c(c2)N(C)CCO3)c1	-6%	x	0%	2%	-18%	-10%
CCNC(=O)CN(CCc1ccccc1)S(=O)(=O)c1ccc(OC)cc1	1%	-17%	-1%	-1%	3%	1%
OCCCNC(=S)Nc1ccc2nc(-c3ccccn3)c(-c3ccccn3)nc2c1	12%	-1%	3%	-1%	1%	-6%
O=c1c2ccc([N+](=O)[O-])cc2ncn1CCOc1cccc(Br)c1	18µM*	-57%	-13%	-6%	10%	-4%
Cc1ccc(Sc2ccc(/C=C3/C(=O)NN(c4ccccc4)C3=O)o2)cc1	23%	x	8%	-13%	-10%	-1%
Oc1ccc(/C=C/c2nc(-c3ccccc3O)n(-c3ccccc3)n2)cc1	-7%	-16%	0%	17µM*	5%	-4%
COC(=O)[C@@]1(Cc2ccc(F)cc2)[C@H]2c3cc(C(=O)N(C)C)n(Cc4cccc5ccccc45)c3C[C@H]2CN1C(=O)c1ccccc1	x	-19%	x	x	x	x
COc1ccccc1C1CCN(C(=O)c2cnn(-c3ccccc3)c2C)CC1	u	x	-8%	2%	3%	-2%
C/C(=N\Nc1nccnc1Cl)c1ccc(O)cc1	u	x	12%	u	15%	17%
Cc1nc(C)c(-c2ccc(SCC(=O)Nc3ccc(F)cc3F)nn2)s1	18µM*	x	-7%	u	-2%	-2%
Cc1ccc(C(C(=O)NC2CCCCC2)N(Cc2cccnc2)C(=O)C2COc3ccccc3O2)o1 (stereo unspecified)	u	17%	-6%	9%	1.3µM*	u
